Pf growth 96h – Primary qHTS for delayed death inhibitors of the malarial parasite plastid, 96 hour incubation; P. falciparum luciferase reporter growth, 96 h; Potency, µM (top dose mostly 28.7 µM), without a hit: at the highest dose activity change, negative = inhibition, most hits filed as inhibitors; 320,000 compounds, 6.9% hits; further: potency means the concentration at half of the fitted maximal effect; on the % scale 0 is the no-effect control and ±100 the full control effect
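96 h incubation, 37 C, 5% CO2, of luciferase-reporter P. falciparum-infected RBCs (2% hematocrit, 0.05% parasitemia final) with test compounds; endpoint luminescence.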
SARS PLpro yeast – qHTS of Yeast-based Assay for SARS-CoV PLP; 330,000 compounds, 0.19% hits; Potency, µM (top dose mostly 32.9 µM), without a hit: at the highest dose activity, positive = growth rescue, actives largely listed as activators; S. cerevisiae expressing SARS-CoV PLpro, growth rescue; calls by dose curve; further: potency means the concentration at half of the fitted maximal effect; 0% is about no effect; nearly all actives have a fitted effect of over 55% in size
AMA1-RON2 inh – qHTS for Inhibitors of AMA1-RON; Towards Development of Antimalarial Drug Lead: Primary Screen. AlphaScreen AMA1-biotinylated RON2 peptide binding. Potency, µM (titrated, usually from 58.2 µM), without a hit: at the highest dose activity change, negative = inhibition, actives largely listed as inhibitors. 360,000 compounds, 0.2% hits. Plasmodium falciparum AMA1 (3D7) - RON2 peptide interaction;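 further: potency means the concentration at half of the fitted maximal effect; 0% = vehicle wells and -100% = peptide control; nearly all actives have a fitted effect of over 45% in size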
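AMA1 (3D7) with his tag at 25 nM final met compounds first, then biotinylated RON2 peptide at 25 nM; detection used donor plus acceptor beads, 10 µg/mL apiece, read by AlphaScreen after 30 min at room temperature.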
Pf growth 48h – Primary qHTS for delayed death inhibitors of the malarial parasite plastid, 48 hour incubation. P. falciparum luciferase growth in erythrocytes, 48 h. Potency, µM (titrated, usually from 28.7 µM), inactives show at the highest dose activity change, negative = inhibition, most hits filed as inhibitors. 310,000 compounds, 5.9% hits. AID 504832, 2011; further: potency means the concentration at half of the fitted maximal effect; on the % scale 0 is the no-effect control and ±100 the full control effect
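Cell-based growth assay: transgenic P. falciparum expressing firefly luciferase, cultured in red cells within RPMI 1640 containing 0.5% w/v Albumax, 24 mM bicarbonate and gentamycin. A drop in luciferase activity indicates inhibition.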
Cycloheximide cs – Cycloheximide Counterscreen for Small Molecule Inhibitors of Shiga Toxin | cell reporter, cycloheximide protein synthesis inhibition counterscreen | max response, % | 300,000 compounds, 12% hits; in the data active means max response mostly above about 13%, no sharp cut-off; inactive means mostly below about 14%; further: read at 38.3 µM for the half of the compounds with a filed dose; 0% is about no effect
Shiga toxin inh – A qHTS for Small Molecule Inhibitors of Shiga Toxin. Vero cells, Shiga toxin protein synthesis inhibition reporter. inhibition, % at 38.7 µM. 290,000 compounds, 9.2% hits. AID 2315, 2010; in the data active means inhibition mostly above about 28%, no sharp cut-off; inactive means mostly below about 43%; further: 0% is about no effect
* hit, by the source's call; i = inactive; ? = inconclusive; · = no result shown; + = active, no number; [ ] = remark or other dose. This is a sample that favours compounds with a hit; in the whole collection about 19% have one here. Unless noted, the call rests on the fitted dose curve; in most records, active means well fitted curve in the direction sought with a large enough effect; inconclusive means small, poorly fitted or top-dose-only effect, or another doubt; inactive means no such curve, though single readings can be large; an effect the other way counts as inactive or inconclusive.

SMILES | Pf growth 96h | SARS PLpro yeast | AMA1-RON2 inh | Pf growth 48h | Cycloheximide cs | Shiga toxin inh
Cc1nc2ccccn2c1-c1csc(NCc2ccco2)n1 | · | -4% | -17% | -14% | 15* | 17
COc1ccc(-n2c(SCC(=O)Nc3cc(C)on3)nc3c(c2=O)SC(C)C3)cc1 (stereo not drawn) | · | · | 6% | · | · | ·
Oc1ccc(-c2nc(-c3ccc(O)c(O)c3)cs2)cc1 | 22% | -6% | -18% | ? | 23 | 94*
Cc1c(C)n(Cc2ccccc2)c2ccc(C(=O)NCCCN3CCOCC3)cc12 | 32% | 6% | ? | -19% | -3 | -6
COc1ccc(N=C2S/C(=C\c3cc(C)n(C)c3C)C(=O)N2C)cc1 | 9.3µM* | -5% | -18% | ? | -1 | -13
O=C(Nc1ccc(-c2noc(COc3ccccc3Cl)n2)cc1)c1ccco1 | 223% | -12% | -11% | ? | 41* | +
O=C(c1cc2cc(Cl)ccc2[nH]1)N1CCCCC1 | 4% | -2% | 4% | 20% | 25* | 27
CCc1cc(C(=O)N2CCCC(Nc3ccc(F)c(F)c3)C2)n(C)n1 (stereo not drawn) | ? | 0% | -19% | 17% | -3 | -9
Cc1nnsc1C(=O)NNc1ccc(C(C)C)cc1 | 152% | -1% | -4% | 125% | 40* | 59*
C=CCNc1nc(NCc2ccc(N(C)C)cc2)c2sc(-c3ccccc3)cc2n1 | · | · | 2.8µM* | · | · | ·
CC(C)(C)C(=O)Nc1ccc(C(=O)Nc2cc(NC(=O)c3ccc(NC(=O)C(C)(C)C)cc3)cc(C(=O)O)c2)cc1 | -4% | 1% | -11% | ? | 19* | 10
COc1ccc(NC(=O)CSc2ncc(-c3ccc(F)cc3)n2Cc2ccco2)cc1 | 12µM* | -3% | ? | 15µM* | -3 | 11
Cc1ccc(C)c(OCCCCn2ccnc2)c1 | 13µM* | -7% | -4% | · | -3 | -14
COc1ccc2cc(C3CC(c4cccs4)=NN3C(C)=O)c(Cl)nc2c1 (stereo not drawn) | 1% | -1% | -2% | 10% | 3 | 16
CCOC(=O)c1cnn(CCOC(=O)Cc2cccs2)c1NC(=O)Cc1cccs1 | 9.3µM* | 4% | -2% | 69% | -3 | 10
Cc1ccc(S(=O)(=O)N2C3CC(c4ccccc4)N(S(=O)(=O)c4cccc(Cl)c4)CC3C(=O)C[C@H]2c2ccccc2)cc1 (stereo partly drawn) | · | · | 4% | · | · | ·
O=C(COC(=O)c1cccs1)c1ccccc1 | 35% | 9% | 3% | 67% | 42* | 78*
NC(=O)CC[C@H](NC(=O)[C@H](Cc1ccccc1)n1c(=O)[nH]c2ccccc2c1=O)C(=O)N1CCC[C@H]1C(=O)O | 62% | -2% | -7% | 13% | -2 | -5
CCN1C[C@@H]2[C@@H]3C(=O)N(Cc4ccccc4)C(=O)[C@@H]3[C@](CC)(C(=O)OC)N2C1=NC | · | 4% | 1% | · | · | ·
CN(c1ccccc1)S(=O)(=O)c1ccc(C(=O)NCC(c2ccco2)N2CCCCC2)cc1 (stereo not drawn) | 7.4µM* | -5% | 0% | ? | · | ·
CCCN1C(=O)/C(=C/c2cc(C)n(C)c2C)SC1=Nc1ccc(OC)cc1 | 13µM* | -5% | -22% | ? | -2 | -14
O=C1C=C(c2ccc(CO)cc2)C[C@@H](c2ccc(F)cc2)C1 | · | · | 1% | · | · | ·
O=C(CCNC(=O)c1ccc(Br)cc1)NCC1COc2ccccc2O1 (stereo not drawn) | 48% | 7% | -7% | ? | 23* | 71*
Cc1cc(NC(=O)CSc2nnc(Nc3ccccc3C)s2)no1 | ? | 0% | 37% | ? | -3 | -3
CCN(CC)S(=O)(=O)c1ccc(N2CCOCC2)c(NC(=O)c2sccc2C)c1 | · | 13% | -14% | · | · | ·
SMILES | Pf growth 96h | SARS PLpro yeast | AMA1-RON2 inh | Pf growth 48h | Cycloheximide cs | Shiga toxin inh
CCCCN(c1ccccc1)S(=O)(=O)c1cccc2cccnc12 | -26% | -3% | -7% | ? | -1 | -10
COc1ccc(CCNC(=O)COC(=O)c2sc(C)nc2C)cc1 | -8% | 0% | -5% | -13% | · | ·
NC(=O)c1nsc(C(=O)N(c2ccc3c(c2)OCCO3)C(C(=O)NCC2CCCO2)c2ccc(F)cc2)c1N (stereo not drawn) | -3% | 2% | -23% | ? | 28* | 64*
CC(=O)c1ccc(OCc2cc(C(=O)N3CC4C[C@@H]5CC3C[C@H](C4)C5)no2)cc1 | 0% | 16% | -4% | 8% | 47* | 84*
Cc1cc(CNC(=O)c2cc(COc3c(F)cccc3F)on2)nn1C | ? | 1% | -22% | 62% | 2 | -14
Cc1ccccc1C(=O)Nc1ccc(Br)cn1 | 309% | 1% | -5% | 211% | 49* | 91*
O=C(N/N=C/c1ccc(F)cc1)c1ccccc1 | 21% | -4% | 0% | 102% | 33* | 126*
O=C(Nc1nccs1)C(=O)c1c[nH]c2ccccc12 | · | -16% | 26% | -26% | 71* | 146*
O=C(Nc1ccc(C#Cc2ccccc2)cc1)C1CC1 | 0% | -19% | 0% | -51% | 44* | 51*
COc1ccc(C(=O)NCC(=O)n2nc(C)cc2C)cc1OC | · | 5% | 4% | 6% | -6 | -3
Cc1ccc(CN2CC(C(=O)NCCC3=CCCCC3)CC2=O)cc1 (stereo not drawn) | ? | -1% | 3% | ? | · | ·
Cc1ccc(CS(=O)(=O)CC(C)(O)c2ccccc2)cc1 (stereo not drawn) | ? | -1% | 0% | -6% | -5 | 8
COc1ccc(Cl)c2c1[nH]c1nc(SCc3cccnc3)nnc12 | 27% | -1% | -2% | -4% | 10 | 21
CN(CC(=O)Nc1cccc(F)c1)C(=O)CN1C(=O)C2CC=CCC2C1=O (stereo not drawn) | 11% | -2% | 9% | -1% | · | ·
Cc1ccccc1-c1cc(-c2ccccc2O)on1 | -52% | -38% | 53% | 193% | 52* | 76*
O=C(N/N=C/c1ccc(F)cc1)c1ccc(Br)cc1 | 39% | 2% | 0% | 16% | 15 | 62
COc1ccc(NC(=O)CN(c2ccc([N+](=O)[O-])cc2)S(=O)(=O)c2ccccc2)cc1 | -26% | -8% | -15% | ? | 11 | 34
COc1ccc(-c2nc3ccccc3c(=O)n2N)cc1 | 31% | 4% | 2% | 35% | -2 | 15
O=C(NCc1nc2ccccc2[nH]1)C1=C[C@H](c2ccc3c(c2)OCO3)C[C@H](OCc2ccc(CO)cc2)O1 | -23% | 2% | 35% | -6% | 10 | 8
CC(=O)c1c(C)c(C)c2n1CCn1c(C)ccc1-2 | ? | 0% | -27% | ? | -3 | -1
